Sampled rows, rich in hits. Any-hit rate of the full collection: about 6.9%.
MCF10A rerep = induces DNA re-replication in MCF 10a normal breast cells | MCF 10A DNA re-replication, Hoechst nuclear intensity, 48 h | Potency, µM (highest dose often 46.1 µM), for the others: top-dose activity, positive = re-replication, usual class: activators | actives 2.9% (n = 350,000); also: potency is read from the fitted curve at half-maximal effect; % of control where 0% means no effect; nearly all actives have a fitted effect of over 50% in size
SW480 rereplic = DNA re-replication induction in SW480 cells; AID 624297; Potency, µM (titrated, usually from 46.1 µM), for inactives: at the highest dose re-replication activation, usual class: activators; SW480 DNA re-replication, Hoechst DNA content imaging, 48 h; actives 1.8% (n = 340,000); also: potency is read from the fitted curve at half-maximal effect; % of control where 0% means no effect; nearly all actives have a fitted effect of over 55% in size
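First, 250 cells per well were seeded. Next, compound or vehicle (23 nL) was pinned in, plates sat 48 hr at 37 C. Finally Hoechst was added for 40 min before fluorescence scanning.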
KB-V1 cytotox = kills drug-selected multidrug resistant KB-V1 cells; KB-V1 MDR cells viability, CellTiter-Glo, 72 h; Potency, µM (doses to about 46.1 µM), hits mostly cytotoxic; actives 3.4% (n = 400,000); also: potency is read from the fitted curve at half-maximal effect; % is scaled to controls: 0 for no effect and ±100 for the full control effect; nearly all actives have a fitted effect of over 60% in size
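Potencies derive from concentration-effect curves fitted to normalized luminescence (CellTiter-Glo) of KB-V1 cells treated for 72 h at 37 degrees C in phenol-red-free DMEM containing 10% FBS.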
ASM inhibitor = inhibitors of human secretory acid sphingomyelinase; placental ASM, HMU-PC fluorogenic substrate, 60 min; Potency, µM (doses to about 57.5 µM), for the others: at the top dose activity change, negative = inhibition, usual class: inhibitors; AID 504937; P17405; actives 0.006% (n = 340,000); also: potency is read from the fitted curve at half-maximal effect
Target sequence (P17405 47-631 limits assumed): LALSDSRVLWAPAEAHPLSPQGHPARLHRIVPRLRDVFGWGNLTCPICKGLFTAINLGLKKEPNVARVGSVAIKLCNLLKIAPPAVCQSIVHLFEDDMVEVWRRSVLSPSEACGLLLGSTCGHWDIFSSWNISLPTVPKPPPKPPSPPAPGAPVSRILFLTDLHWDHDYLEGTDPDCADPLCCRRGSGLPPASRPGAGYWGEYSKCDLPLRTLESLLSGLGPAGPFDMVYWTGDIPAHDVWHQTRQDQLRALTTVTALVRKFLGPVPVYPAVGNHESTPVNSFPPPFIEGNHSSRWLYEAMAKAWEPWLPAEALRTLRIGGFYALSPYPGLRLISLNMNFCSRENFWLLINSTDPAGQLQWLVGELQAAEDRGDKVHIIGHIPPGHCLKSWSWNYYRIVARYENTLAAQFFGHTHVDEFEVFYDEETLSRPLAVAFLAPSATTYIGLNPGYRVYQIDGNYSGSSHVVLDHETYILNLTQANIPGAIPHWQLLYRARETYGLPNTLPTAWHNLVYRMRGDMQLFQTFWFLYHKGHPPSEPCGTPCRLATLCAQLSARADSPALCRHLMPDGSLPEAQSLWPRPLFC
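Steps: dispense placental human ASM, pin compound, wait 10 min at room temperature, add HMU-PC0 substrate at 9 uM final, incubate 60 min at 37 °C, add stop solution raising pH to 10, read fluorescence.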
Giardia kill = Giardia lamblia killing; actives 0.15% (n = 340,000); Giardia lamblia trophozoite viability; activity change, % at 7.66 µM, hits read low; in the data active = activity change below about -80%; inconclusive = between about -30% and that limit;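 also: parasites exposed to compound for two days anaerobically before the ATP read; % is scaled to controls: 0 for no effect and ±100 for the full control effect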
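Trophozoite viability was measured as ATP-dependent luminescence, read 15-30 min after reagent addition. Before that, parasites at 100 cells/well were exposed to compounds for 48 h, anaerobically, at 37 deg C.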
KB-3-1 cytotox = kills parental KB-3-1 adenocarcinoma cells | KB-3-1 viability, CellTiter-Glo ATP luminescence, 72 h | Potency, µM (series often up to 46.1 µM), usual class: cytotoxic | actives 1.4% (n = 400,000) | AID 1347075; also: potency is read from the fitted curve at half-maximal effect; % is scaled to controls: 0 for no effect and ±100 for the full control effect; nearly all actives have a fitted effect of over 60% in size
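Screening of KB-3-1 cells (DMEM, 10% FBS, phenol-red free) ran from lowest to highest compound concentration; after 72 h at 37 °C viability was read luminescently and curves fitted.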
An asterisk follows results filed as active; i = inactive; u = inconclusive; x = no result shown; [ ] = another dose, or the depositor's remark. Unless noted, calls follow the shape of the dose curve; as a rule, active = well fitted curve in the direction sought with a large enough effect; inconclusive = small, poorly fitted or top-dose-only effect, or another doubt; inactive = no such curve, though single readings can be large; an effect the other way counts as inactive or inconclusive.

SMILES | MCF10A rerep | SW480 rereplic | KB-V1 cytotox | ASM inhibitor | Giardia kill | KB-3-1 cytotox
C=C1C=C(C(F)F)n2ncc(C(=O)NCc3ccccc3F)c2N1 | x | x | i | x | x | u
C[C@H](CO)N1C[C@H](C)[C@H](CN(C)S(=O)(=O)c2ccccc2)Oc2ccc(NC(=O)NC3CCCCC3)cc2CC1=O | u | 18% | i | -2% | 1 | i
CCc1ccc(OCC(=O)N2CCN(CCc3ccncc3)CC2)cc1 | x | x | i | x | x | i
O=C(Cc1ccc(N(CCCl)CCCl)cc1)NC(Cc1ccc(Cl)cc1)C(=O)O (stereo not given) | -6% | 1% | i | -13% | 4 | i
CCN1C(=O)NC(=O)/C(=C\c2cn(CC(=O)N3CCCC3)c3ccccc23)C1=O | 0% | 10% | i | 27% | -9 | i
CSCCC(c1nnnn1-c1ccc2c(c1)OCCO2)N1CCC(n2c(=O)[nH]c3ccccc32)CC1 (stereo not given) | x | x | u | x | x | i
CC(=O)O[C@@]12CO[C@@H]1C[C@H](OC1OCC(O)C(O)C1O)[C@@]1(C)C(=O)[C@H](O)C3=C(C)[C@@H](OC(=O)[C@H](O)[C@@H](NC(=O)c4ccccc4)c4ccccc4)C[C@@](O)([C@@H](OC(=O)c4ccccc4)C12)C3(C)C (stereo not given in full) | 0.58µM* | 5.8µM* | i | -3% | 12 | 1µM*
CNc1cc(N2CCN(C)CC2)ccc1[N+](=O)[O-] | 17% | 1% | i | -6% | 2 | i
COC(=O)C1=C(c2ccc(F)cc2OCc2ccccc2)C[C@@H]2CC[C@H]1N2C(=O)NCc1ccc(C(F)(F)F)cc1 | 15µM* | -5% | i | 7% | 0 | i
COc1cccc(NP(=O)(Oc2ccccc2)Oc2ccccc2)c1 | 3.3µM* | 16µM* | i | -6% | 2 | 5.8µM*
CCCCc1nn2c(=O)cc(COC(=O)Cc3ccccc3)nc2s1 | x | x | u | x | x | i
O=C(CCl)c1ccc(O)c(O)c1 | x | x | i | x | x | i
N[C@@H](Cc1ccc(N(CCCl)CCCl)cc1)C(=O)O | u | u | i | 5% | 4 | i
COc1ccc(C[C@@H]2c3cc(O)c(OC)cc3CCN2C)cc1O | 1% | -2% | i | -8% | 34 | i
CC1CC(C)CC(C)C(O)C(C#N)=CC=CCC(C2CCCC2C(=O)O)OC(=O)CC(O)C(C)C1 (stereo not given) | 0.13µM* | u | 6.5µM* | 2% | u | 1.2µM*
O=c1[nH]c(CN2CC=C(c3ccccc3)CC2)nc2scc(-c3ccccc3)c12 | 18µM* | -2% | u | 11% | 7 | u
O=[N+]([O-])c1ccc(N2CCCC2)cc1N/N=C1\CN2CCC1CC2 | 1% | 23µM* | 21µM* | -20% | -9 | i
C=CCc1cc(C=C2C(=O)N(C)C(=O)N(C)C2=O)cc(OCC)c1OCc1ccccc1 | u | 4% | 16µM* | -13% | -9 | u
CCN(CC)C(=O)c1ccc2c(c1)C1C(Cl)C(Sc3ccccc3[N+](=O)[O-])CC1C(C(=O)O)N2 (stereo not given) | 1% | -1% | i | 2% | 10 | 2.6µM*
CCN(CC)CCOC(=O)C(C)(c1ccccc1)c1ccccc1 | u | 1% | x | x | x | x
CCC1(CC)C(=O)NC(=O)NC1=O | -4% | 1% | x | x | x | x
O=[N+]([O-])c1ccc(N2CCOCC2)c2cccnc12 | 4% | -5% | i | -11% | -3 | i
CC(=O)O[C@@H]1/C=C/[C@](C)(O)C[C@@H](C)C/C=C/[C@H]2[C@@H]3O[C@]3(C)[C@@H](C)[C@H]3[C@H](Cc4ccccc4)NC(=O)[C@@]312 | 1.5µM* | 2.6µM* | i | -3% | 12 | i
CCn1c(O)c(/C=N/NC(=O)c2ccccc2)c(=O)n(CC)c1=S | u | 18µM* | i | 17% | 3 | u
O=C(c1ccc(N2CCCCCC2)c([N+](=O)[O-])c1)N1CCC2(CC1)OCCO2 | 23µM* | 17% | u | -1% | 21 | i
SMILES | MCF10A rerep | SW480 rereplic | KB-V1 cytotox | ASM inhibitor | Giardia kill | KB-3-1 cytotox
CCC(=Nc1cc(OC)ccc1OC)c1c(O)[nH]c(=O)[nH]c1=O | 16% | 2% | 2.6µM* | -1% | 5 | 5.8µM*
O=C(CN1CC=C(c2ccccc2)CC1)NC(=O)NC1CCCCC1 | 21µM* | -22%[1.84 µM] | i | 3% | 3 | i
Cc1[nH]n(-c2ccccc2)c(=O)c1C(c1ccc([N+](=O)[O-])cc1)c1c(C)[nH]n(-c2ccccc2)c1=O | 23µM* | -11% | i | -16% | -9 | u
CN1C2CCC1CC(OC(=O)c1ccc(Cl)cc1)C2 (stereo not given) | 12% | -6% | i | -1% | -17 | i
CCC(C)OC(=O)c1c(N)n(Cc2cccs2)c2nc3ccccc3nc12 (stereo not given) | 12µM* | u | i | i | 11 | u
COC(=O)[C@@H]1[C@@H](C(=O)OC)C2(c3ccccc3-c3ccccc32)N(c2ccc(Cl)cc2)N1C#N | 7.1µM* | 9.2µM* | u | 4% | -18 | u
CC1CN(C)C(C)(C)CC1(O)c1ccccc1 (stereo not given) | 16µM* | u | i | 1% | 4 | i
CC(=O)[C@H]1CC[C@H]2[C@@H]3CC[C@H]4C[C@](C)(O)CC[C@]4(C)[C@H]3CC[C@]12C | -2% | 0% | x | x | x | x
Cc1ccc(-c2cc(-c3ccc(C)cc3)[n+](-c3ccc(C(=O)[O-])cc3)c(-c3ccc(C)cc3)c2)cc1 | u | -3% | i | -2% | -23 | i
CCC(C)c1ccc(N2C(=O)NC(=O)/C(=C/c3cccn3CCOc3ccc(C)cc3)C2=O)cc1 (stereo not given) | 21µM* | 17% | i | -17% | 0 | i
NC(=O)CN1CC(O)CC1=O (stereo not given) | 1% | -2% | x | x | x | x
Cc1cccc(-n2c(/C=C/c3cn(C)c4ccccc34)nc3ccccc3c2=O)c1 | x | x | i | x | x | i
N#Cc1ccccc1NC(=O)c1cccn(Cc2ccccc2)c1=O | x | x | i | x | x | i
CC[C@]1(c2cccc(O)c2)CCCCN(C)C1 | -9%[20.6 µM] | -2%[20.6 µM] | x | x | x | x
F/C(COc1ccc2c(c1)[nH]c1ccccc12)=C1/CN2CCC1CC2 | 22% | 10% | x | x | x | x
O=C(c1ccc(C(F)(F)F)cc1)C1CCCN(C2CCSCC2)C1 (stereo not given) | -2% | 5.2µM* | u | -3% | -2 | i
O=[N+]([O-])c1ccc(N2CCOCC2)c2c1no[n+]2[O-] | x | x | 5.2µM* | x | x | u
O=C1NC2C(=CC(O)C(O)C2O)c2cc3c(c(O)c21)OCO3 (stereo not given) | u | u | u | 350% | u | 0.1µM*
CCOc1c(P(=S)(N(C)C)N(C)C)c(C)nn1-c1ccccc1 | 5% | -5%[9.22 µM] | i | -2% | -6 | i
